From PubChem BioAssay AID2314 (National Center for Advancing Translational Sciences (NCATS), 2010)
About 37,000 (12%) of roughly 300,000 compounds were called active. Shown is part of a subset that was picked to be rich in actives. Unmarked numbers belong to inactive results. Cut-off read from the data, not from the text of the source: active = max response mostly above about 13% (no sharp cut-off); inactive = mostly below about 14%.

Test: Cycloheximide Counterscreen for Small Molecule Inhibitors of Shiga Toxin; note: read at 38.3 µM for the half of the compounds with a filed dose; 0% is about no effect
Details: cell reporter, cycloheximide protein synthesis inhibition counterscreen; hits give high values
`CCCC1OC23CCCCC2C(C#N)(C#N)C1(C#N)C(=N)O3` (stereo unspecified) gave a max response of -1.48%. `Cc1ccc(OCC(=O)NC(C)c2ccccc2)cc1C` (stereo unspecified) showed a max response of -1.54%. Work on `CC1(C)C2CC=C(/C=N/NC(=O)c3ccc(Cl)cc3)C1C2` (stereo unspecified) yielded a max response of 10.5%. With `COc1ccc(-n2ncc3c(N4CCc5ccccc54)ncnc32)cc1` the max response was 49.8% (active). Compound `COc1cccc(N2C(=O)CN(Cc3ccccc3)C2=S)c1` has a max response of -1.8%. `Cn1c(=O)c(Sc2ccc(Cl)cc2)c(O)c2ccccc21` gave a max response of -5.19%. For `Cc1cc(NC(=O)CSc2nc3ccccc3n2CC(C)C)no1`, the max response was 16.2%. In the case of `CC(C)N1CCc2c(sc(NC(=O)Cc3ccccc3)c2C#N)C1`, the max response is reported as 1.8%. Compound `Cc1cc(SCC(=O)NCCN2C(=O)CSC2=O)nc2ccccc12` has a max response of 0.645%. In the case of `CCCCn1nc(C(=O)OCC(=O)Nc2sccc2C(N)=O)c2ccccc2c1=O`, the max response is reported as 11.3%. With `CCOC(=O)c1cc2n(c1N)-c1ccccc1C2=O` the max response was 16.1% (active). With `COc1ccc(C(=O)Nc2nc(-c3ccc(S(=O)(=O)N4CCOCC4)cc3)cs2)cc1` the max response was 0.36%. With `O=C(OCC(=O)N1CCN(C(=O)c2ccco2)CC1)c1cccc(O)c1` the max response was 5.85% (active). In the case of `Cc1cccc(-n2c(O)c(C=NC34CN5CN(CN(C5)C3)C4)c(=O)[nH]c2=O)c1`, the max response is reported as 8.1%. Compound `NC(=O)c1cc(-c2cccnc2)nc2ccc(Br)cc12` has a max response of 0.502%. In the case of `COc1ccc(OCCC(=O)c2ccc(OC)cc2)cc1`, the max response is reported as 4.64%. In the case of `CCOc1ccc(NC(=O)c2ccc(CSc3nnnn3C)cc2)cc1`, the max response is reported as 20.2% (active). `CCOC(=O)C1(Cc2cccc(OC)c2)CCN(C(C)CC(C)(C)O)CC1` (stereo unspecified) gave a max response of -3.86%. For `CCc1cc(-c2nnc(SCC(=O)NC3CC3)n2C)cs1`, the max response was 5.72%. `CCCCNC(=O)CCNC(=O)c1ccc(C(C)(C)C)cc1` showed a max response of 5.17%. Compound `CCc1nn(CCCC(=O)NCc2ccc(C)cc2)c(=O)c2cc3occc3n12` has a max response of 9.5%. Compound `CCc1ccccc1NC(=O)/C(=C/c1ccccc1)c1ccccc1` has a max response of 8.5%. In the case of `O=C(CSc1nnc(-c2ccco2)n1Cc1ccccc1)NC(=O)NCc1ccco1`, the max response is reported as 9.36%. Work on `CCOC(=O)c1[nH]c2ccc(OC)cc2c1NC(=O)CCN1CCN(Cc2ccccc2)CC1` yielded a max response of 2.39%. For `Cc1ccc(C(=O)CNc2ccc(F)cc2)cc1`, the max response was 13.3% (active). For `CCSc1nc(O)c(C(c2cccc(OC)c2)c2c(O)nc(SCC)[nH]c2=O)c(=O)[nH]1`, the max response was 4%. For `COC(=O)C1(CCSC)NC(c2ccc(OC)cc2OC)C2C(=O)N(c3cccc(C(C)=O)c3)C(=O)C21` (stereo unspecified), the max response was -3.66%. For `COc1cccc(C(=O)Nc2ccc(N3CCN(C(=O)c4ccco4)CC3)cc2)c1`, the max response was -5.64%. For `Cc1cc(C)c(S(=O)(=O)Nc2c(C)n(C)n(-c3ccccc3)c2=O)cc1[N+](=O)[O-]`, the max response was -2.16%. `O=C(CN1CCC(NC(=O)C2CC2)CC1)Nc1ccccc1[N+](=O)[O-]` gave a max response of 7%. With `CCN(CC)C(=O)CSc1ncnc2c1cnn2-c1ccccc1` the max response was 38.4% (active). In the case of `Clc1ccc2nc(CSc3ccccc3)cn2c1`, the max response is reported as 26.2% (active). Compound `Cc1nn(C)cc1/C=N/NC(=O)c1sc2ccccc2c1Cl` has a max response of 4.94%. For `Cc1ccc(CNC(=O)CC2Sc3ccccc3NC2=O)cc1` (stereo unspecified), the max response was -1.23%. `O=C(CCc1ccccc1F)N1CCN(c2ccccc2)CC1` gave a max response of 0.391%. For `Cc1ccc(NC(=O)CSc2nnc(CNC(=O)c3ccccc3F)o2)cc1Cl`, the max response was 7.13%. With `O=C(Nc1ccccc1)c1ccccc1NC(=O)C(F)(F)F` the max response was 11.2%. In the case of `O=C(Oc1ccc(-c2nc(-c3ccccn3)no2)cc1)c1ccccc1`, the max response is reported as 31% (active). For `CCc1c(C)sc(NC(=O)c2cccs2)c1C(N)=O`, the max response was 63.8% (active). In the case of `Cc1cc(NC(=O)CSc2nc3c(cc2C#N)CCCCC3)no1`, the max response is reported as 14.6% (active). `Cn1c(=O)c2c(nc(NCCc3ccccc3)n2Cc2ccccc2)n(C)c1=O` gave a max response of -1.53%. With `O=C(N/N=C\c1cccc(Br)c1)c1ccccc1-n1cccc1` the max response was 1.75%. `Cc1ccc(S(=O)(=O)N/N=C(\c2ccccc2)C2CC2)cc1` showed a max response of -0.529%. Compound `COc1ccc(CNC(=O)c2nnn(CC(=O)Nc3cc(C)cc(C)c3)c2N)cc1` has a max response of -2.25%. In the case of `O=C(CSc1nc2ccc(Nc3nc(N4CCOCC4)nc(N4CCOCC4)n3)cc2s1)NCc1ccco1`, the max response is reported as -3.23%. With `O=c1oc2cc(O)ccc2cc1-c1ccc(F)cc1` the max response was 43.3% (active). With `O=C(OCC1O[C@@H](OC(=O)c2cc(O)c(O)c(O)c2)[C@@H](OC(=O)c2cc(O)c(O)c(O)c2)[C@@H](OC(=O)c2cc(O)c(O)c(O)c2)[C@@H]1OC(=O)c1cc(O)c(O)c(O)c1)c1cc(O)c(O)c(O)c1` (stereo partly specified) the max response was -3.49%. In the case of `COCCCNC(=S)NCCNc1nc2cc(C)c(C)cc2cc1C#N`, the max response is reported as 26%. In the case of `O=C(COC(=O)CCCNC(=O)c1ccc(Cl)cc1)Nc1cc(Cl)ccc1Cl`, the max response is reported as -0.294%. Compound `CCc1nnc(NC(=O)CCC(=O)O)s1` has a max response of -1.47%. `COC(=O)c1cc(NC(=O)C2C3C=CC(C3)C2C(=O)O)cc(C(=O)OC)c1` (stereo unspecified) showed a max response of -3.42%.
